Where “and” joins values, the source holds several entries; their conditions need not be identical. Identical values can stand only once. Inconclusive results are not listed. More than one record can exist for a structure, and the calls need not agree. Calls of active or inactive are those of the source. Unless noted, calls come from the whole dose curve; as a rule, active = well fitted inhibition curve with a large enough effect; inconclusive = small, poorly fitted or top-dose-only effect; inactive = flat fitted curve, though single readings scatter.
System: not listed separately
Assay: Drug repurposing screens with cells derived from glioblastoma tumor samples (AID 1345199); note: nearly all actives have a fitted effect of over 40% in size; note: potency is the fitted concentration of half-maximal effect; for activity, negative = cell killing: % is set by controls: 0 for no effect and ±100 for the full control effect
Details: GBM patient neurospheres viability, ATP luminescence, 48 h; at 45.9 µM (top of the series); tumour line B
Summary of the method: (§1)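 Primary testing used CD133+ neurospheres from four GBM patients, seven concentrations, 48 h exposure and ATP-based viability; confirmation added three slower-growing patient lines.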

Row | Structure (SMILES) | activity, negative = cell killing
1 | NCCCC(N)(C(=O)O)C(F)F (stereo not given) | -9.02% (inactive)
2 | CCCc1nn(C)c2c(=O)[nH]c(-c3cc(S(=O)(=O)N4CCN(C)CC4)ccc3OCC)nc12 | -8.65% (inactive)
3 | Cc1ccc(N(CC2=NCCN2)c2cccc(O)c2)cc1 | -13.6% (inactive)
4 | c1ccc([C@H]2CN3CCSC3=N2)cc1 | -5.9% (inactive)
5 | Cc1cn[nH]c1 | 0.573% (inactive)
6 | NC(=O)c1cnccn1 | -8.76% (inactive)
7 | COc1ccc2nc(S(=O)Cc3ncc(C)c(OC)c3C)[nH]c2c1 (stereo not given) | -19.3% (inactive)

Same assay, conditions: GBM patient neurospheres viability, ATP luminescence, 48 h; at 45.9 µM (top of the series); tumour line D

Row | Structure (SMILES) | activity, negative = cell killing
8 | NCCCC(N)(C(=O)O)C(F)F (stereo not given) | 7.69% (inactive)
9 | CCCc1nn(C)c2c(=O)[nH]c(-c3cc(S(=O)(=O)N4CCN(C)CC4)ccc3OCC)nc12 | -23.3% (inactive)
10 | c1ccc([C@H]2CN3CCSC3=N2)cc1 | -15.5% (inactive)
11 | Cc1cn[nH]c1 | -5.07% (inactive)
12 | NC(=O)c1cnccn1 | -23.3% (inactive)
13 | Cc1ccccc1C(OCCN(C)C)c1ccccc1 (stereo not given) | -29.5% (inactive)

Same assay, conditions: GBM patient neurospheres viability, ATP luminescence, 48 h; at 46 µM (top of the series); tumour line A

Row | Structure (SMILES) | activity, negative = cell killing
14 | NCCCC(N)(C(=O)O)C(F)F (stereo not given) | -29.6% (inactive)
15 | Cc1cn[nH]c1 | -17.3% (inactive)
16 | NC(=O)c1cnccn1 | -24.5% (inactive)

Same assay, conditions: GBM patient neurospheres viability, ATP luminescence, 48 h; at 46.1 µM (top of the series); tumour line C

Row | Structure (SMILES) | activity, negative = cell killing
17 | NCCCC(N)(C(=O)O)C(F)F (stereo not given) | -4.46% (inactive)
18 | CCCc1nn(C)c2c(=O)[nH]c(-c3cc(S(=O)(=O)N4CCN(C)CC4)ccc3OCC)nc12 | 12.9% (inactive)
19 | Cc1ccc(N(CC2=NCCN2)c2cccc(O)c2)cc1 | -7.27% (inactive)
20 | c1ccc([C@H]2CN3CCSC3=N2)cc1 | -7.79% (inactive)
21 | Cc1cn[nH]c1 | -3.17% (inactive)
22 | NC(=O)c1cnccn1 | -17% (inactive)
23 | Cc1ccccc1C(OCCN(C)C)c1ccccc1 (stereo not given) | 0.923% (inactive) and -8.9% (inactive)

Same assay, conditions: GBM patient neurospheres viability, ATP luminescence, 48 h; tumour line A

Row | Structure (SMILES) | Potency
24 | CCCc1nn(C)c2c(=O)[nH]c(-c3cc(S(=O)(=O)N4CCN(C)CC4)ccc3OCC)nc12 | 22.4 µM (active)
25 | Cc1ccc(N(CC2=NCCN2)c2cccc(O)c2)cc1 | 14.1 µM (active)
26 | c1ccc([C@H]2CN3CCSC3=N2)cc1 | 15.8 µM (active)

System: astro (control astrocytes)
Assay: as above
Details: viability, ATP luminescence, 48 h; series mostly up to 45.9 µM
Summary of the method: as §1

Row | Structure (SMILES) | Potency
27 | NCCCC(N)(C(=O)O)C(F)F (stereo not given) | inactive
28 | CCCc1nn(C)c2c(=O)[nH]c(-c3cc(S(=O)(=O)N4CCN(C)CC4)ccc3OCC)nc12 | inactive
29 | Cc1ccc(N(CC2=NCCN2)c2cccc(O)c2)cc1 | inactive
30 | Nc1ccc(S(=O)(=O)Nc2ccnn2-c2ccccc2)cc1 | inactive
31 | c1ccc([C@H]2CN3CCSC3=N2)cc1 | inactive
32 | Cc1cn[nH]c1 | inactive
33 | NC(=O)c1cnccn1 | inactive
34 | COc1ccc2nc(S(=O)Cc3ncc(C)c(OC)c3C)[nH]c2c1 (stereo not given) | inactive
35 | OC(CN1CCC(Cc2ccc(F)cc2)CC1)c1ccc(Cl)cc1 (stereo not given) | inactive
36 | NNCCc1ccccc1 | inactive
37 | Cc1ccccc1C(OCCN(C)C)c1ccccc1 (stereo not given) | inactive

Molecular target: Nuclear receptor subfamily 1 group I member 2 (Rattus norvegicus) (UniProt Q9R1A7)
Assay: qHTS assay for small molecule activators of the rat pregnane X receptor (rPXR) signaling pathway (AID 651751; call rule not given here; note: 0% is about no effect)
Details: rPXR reporter cells, luciferase (One-Glo), 24 h

Nuclear receptor subfamily 1 group I member 2 (Rattus norvegicus), sequence (Q9R1A7 whole entry, looked up): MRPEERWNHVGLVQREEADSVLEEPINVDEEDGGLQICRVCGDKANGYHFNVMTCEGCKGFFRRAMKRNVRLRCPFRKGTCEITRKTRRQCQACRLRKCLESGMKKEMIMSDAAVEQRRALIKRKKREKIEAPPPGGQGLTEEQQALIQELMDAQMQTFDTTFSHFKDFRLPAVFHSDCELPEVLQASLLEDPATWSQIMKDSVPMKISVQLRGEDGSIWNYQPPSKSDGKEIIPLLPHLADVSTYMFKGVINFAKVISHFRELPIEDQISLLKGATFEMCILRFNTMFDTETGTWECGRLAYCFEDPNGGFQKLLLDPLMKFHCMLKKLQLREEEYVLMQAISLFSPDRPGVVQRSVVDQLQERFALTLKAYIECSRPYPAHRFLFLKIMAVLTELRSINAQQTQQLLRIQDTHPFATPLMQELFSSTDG

Row | Structure (SMILES) | max response
38 | NC(=O)c1cnccn1 | -0.614% (inactive) and 3.04% (inactive)
39 | COc1ccc2nc(S(=O)Cc3ncc(C)c(OC)c3C)[nH]c2c1 (stereo not given) | 14.6% (inactive)
40 | Cc1ccccc1C(OCCN(C)C)c1ccccc1 (stereo not given) | 4.25% (inactive)

Source: PubChem BioAssay (NCATS)
